These results are taken from PubChem BioAssay AID463173 (ICCB-Longwood Screening Facility, Harvard Medical School, 2010).

About 1,700 (3.3%) of roughly 52,000 compounds were called active. This excerpt belongs to a sample that is enriched for actives. A number with no mark means an inactive call. Cut-off read from the data, not from the text of the source: active = survival mostly below about 52% (no sharp cut-off); inactive = mostly above about 56%.

The subject of the assay is Wild type. Briefly: growth inhibition of S. aureus wild type versus tarO mutant, primary screen, teichoic acid synthesis inhibitors, RN4220, OD600 (AID 463173). The following applies: S. aureus RN4220 wild type/DeltatarO growth, OD600, 18 h, hits give low values, screened at 18.75 µg/mL (by protocol).
Take `COc1ccc(C)cc1NS(=O)(=O)c1c(C(=O)N2CCC(C)CC2)c(C)n(C)c1C`: the survival was 85%.

Consider `Cn1nnnc1SCCNCc1ccc(OCc2ccc(Cl)cc2)cc1`, for which the survival is 68%.

As to `COc1ccc(N2CC(NC(=O)c3cc4ccccc4o3)CC2=O)cc1OC` (stereo not given), the survival was 70%.

As to `CCOc1ccc(NC(=O)CSc2nc(-c3cccc(Cl)c3)nc3c2Cc2c(CO)cnc(C)c2O3)cc1`, the survival is 84%.

For `CSc1nc2sc3c(c2c(=O)n1-c1ccccc1C)CCCC3`, the survival is 99%.

On to `COc1ccccc1OCCSc1ncnc2nc[nH]c12`, for which the survival was 105%.

With `O=C(CSc1nnc(NC(=O)C2CC2)s1)Nc1ccccc1F`, the survival is 108%.

Regarding `CCOC(=O)c1c(C)sc(-c2c(-c3ccc(OC)c(F)c3)[nH]c3[nH]c(=O)[nH]c(=O)c23)c1O`, the survival was 111%.

On to `CC(=O)Nc1ccc(NC(=O)c2cc3c(=O)n(Cc4cccnc4)ccc3nc2C)cc1`, for which the survival was 65%.

As for `Cc1ccc(NC(=O)c2cc(S(=O)(=O)N3CCC4(CC3)OCCO4)ccc2F)cc1Cl`, the survival is 87%.

For the compound `CC1(C)CC(=O)C/C(=N\NC(=O)CCc2ccccc2)C1`, the survival is 122%.

Regarding `CC(C)CNS(=O)(=O)c1ccc(S(=O)(=O)N2CCCN(Cc3ccccc3)C2)cc1`, the survival is 97%.

Take `COc1ccc(S(=O)(=O)c2cc3cc(OC)ccc3oc2=O)cc1`: the survival was 76%.

With `COc1ccc(Nc2cc(C(=O)NCc3ccccc3OC)c3ccccc3n2)cc1`, the survival is -6% (active).

As to `CC(Oc1ccccc1F)C(=O)N1CCC(c2nc3ccccc3o2)CC1` (stereo not given), the survival is -18% (active).

In the case of `Cc1ccc(C2C=C(c3ccc(Cl)cc3)Nc3nc(NS(=O)(=O)c4ccccc4)nn32)cc1` (stereo not given), the survival is 75%.

Turning to `O=C(Cn1ccc2cc(S(=O)(=O)N3CCCCCC3)ccc21)NCCc1ccccc1Cl`, the survival was 72%.

For `COC(=O)c1cc2oc(C)cc2n1Cc1cccc(Cl)c1`, the survival was -2% (active).

For `COc1ccc(C2=C(Nc3ccc(C)c(C)c3)c3ccccc3C2=O)cc1`, the survival was 90%.

As for `CCCCn1c(Cc2ccccc2)nnc1SCC(=O)NC`, the survival was 104%.

On to `O=C(CCCCn1c(=O)c2ccccc2n(Cc2cccc(Cl)c2)c1=O)NCc1ccc2c(c1)OCO2`, for which the survival is 98%.

With `CCN(CC)c1cc(C)c2cc(NC(=O)/C=C/c3ccc(C)cc3)ccc2n1`, the survival is 68%.

Take `O=C(O)c1ccc(NC(=O)c2ccc(Br)c(S(=O)(=O)N3CCCC3)c2)cc1`: the survival is 70%.

With `COc1cc2c(cc1OC)C(COc1cc(C)cc(C)c1)N(C(=O)c1ccc(S(=O)(=O)N3CCCC3)cc1)CC2` (stereo not given), the survival is 45%.

Turning to `COc1ccc(C2=NS(=O)(=O)N(C)C(C(=O)NCc3ccccc3)=C2)cc1OC`, the survival is 102%.

For `Cc1cccc(NC(=O)c2sc3nc4c(cc3c2N)CCCCCC4)c1C`, the survival is 121%.

For `Cc1nc2ccn(Cc3cccs3)c(=O)c2cc1C(=O)NCc1ccccc1`, the survival was 73%.

Take `Cc1ccc(Cn2c(=O)n(-c3ccc(C)c(C)c3)c(=O)c3c(C)c(C)sc32)cc1`: the survival is 46% (active).

For the compound `CCOC(=O)NNC(=O)C1CCC(C)CC1` (stereo not given), the survival is 64%.

Turning to `Cc1c2cnn(-c3ccccc3)c(=O)c2c(C)n1C(C)C(=O)Nc1ccccc1C(F)(F)F` (stereo not given), the survival is 81%.

Regarding `COC(=O)c1cccc2c1NC(c1cccnc1)C1CC=CC21` (stereo not given), the survival is 111%.

For the compound `O=C(CSC1=Nc2ccccc2N=C(c2ccc(F)cc2)C1)Nc1ccc(Cl)cc1`, the survival was 92%.

Consider `CCNc1nc(NCC)nc(N(n2cnnc2)S(=O)(=O)c2ccc(C)cc2)n1`, for which the survival was 45%.

As for `CCOc1ccc(OCC)c(Nc2cc(C)nc3nc(-c4ccco4)nn23)c1`, the survival was -1% (active).

Consider `CCOC(=O)c1cnc2c(C)c(Cl)ccc2c1Nc1ccc(C)cc1C`, for which the survival was 140%.

Consider `COc1ccccc1NC(=O)c1ccc(COc2ccc(C)c(C)c2)o1`, for which the survival was 0% (active).

Turning to `COc1cccc(/C=N/c2nc3ccccc3n2C)c1O`, the survival was 106%.

`COC(=O)c1ccc(NC(=O)CSc2cn(CC(=O)N3CCCCC3)c3ccccc23)cc1`: the survival was 89%.

Take `O=C(Nc1ccc(F)cc1)c1oc2ccccc2c1NC(=O)C1CCCCC1`: the survival is 14%.

Consider `COc1ccccc1NC(=O)c1cnc(SCC(=O)N2CCOCC2)n(C)c1=O`, for which the survival is 77%.

Consider `O=C(O)CCCn1c(=O)oc2ccccc21`, for which the survival was 99%.

In the case of `Cc1ccn2cc(CNC(=O)c3cccc(C(F)(F)F)c3)nc2c1`, the survival was 86%.

Take `CCOC(=O)c1c(-c2ccccc2)csc1NC(=O)c1nc(SCC)ncc1Cl`: the survival was 97%.

In the case of `Cc1ccc(Cl)c2c1N[C@@H](c1ccc(C(=O)O)cc1)[C@H]1CC=C[C@@H]21`, the survival was 10% (active).

For the compound `CCc1ccc(O)c(C(=O)c2cnc3cc(-c4ccc(C)cc4)nn3c2)c1`, the survival is 66%.

For `CCOc1ccc(OC(=O)c2c(-c3ccccc3Cl)noc2C)cc1`, the survival is 59%.

For the compound `CCOc1ccc(-n2c(SCC(=O)NCc3ccco3)nc3c([nH]c4ccccc43)c2=O)cc1`, the survival is 10% (active).

On to `CCc1ccc(-n2nc(C)c3c(C(=O)Nc4cccc(C(F)(F)F)c4)cc(C)nc32)cc1`, for which the survival was -3% (active).

As to `CC(NCc1ccc2c(c1)OCO2)C(=O)NC1CCCCC1` (stereo not given), the survival is 103%.

Take `Cc1cccc(NC(=O)c2cc3c(C)nn(-c4ccccc4)c3s2)c1`: the survival was -2% (active).

Turning to `Cc1ccc(Cn2cc(C(=O)c3ccc(C)cc3)c(=O)c3ccc(C)nc32)cc1`, the survival is 20% (active).

For `C=CCc1cccc2cc(-c3nc4ccc(C(=O)O)cc4[nH]3)c(=O)oc12`, the survival is 83%.

Regarding `OC1N(CN2CCN(c3ccccc3F)CC2)c2ccccc2C12OCCCO2` (stereo not given), the survival is 104%.

`COc1ccccc1CNc1ccc(-c2nc(-c3ccccn3)no2)cc1[N+](=O)[O-]`: the survival was 77%.

As to `Cc1ccc(-c2cc3ncc(C(=O)c4cc([N+](=O)[O-])ccc4O)cn3n2)cc1`, the survival was 15% (active).

Consider `COc1ccc(N2CCN(C(CNC(=O)C(=O)NCCc3ccccc3)c3cccnc3)CC2)cc1` (stereo not given), for which the survival is 84%.

Regarding `COc1cc2nc(Nc3cccc(F)c3)nc(N)c2cc1OC`, the survival was 89%.

Take `O=C(O)c1cnc2ccccn2c1=O`: the survival was 109%.

As for `CCCCNc1cc(NC2CCCCC2)c2c3c(onc13)-c1ccccc1C2=O`, the survival was 117%.

As to `CC(C)Oc1ccc(CNC(=O)c2ccc3c(c2)N(C)C(=O)C2CCCCN32)cc1` (stereo not given), the survival is 10% (active).

On to `COc1ccc(-c2cn3c(n2)sc2cc(C(=O)NC4CCCc5ccccc54)ccc23)cc1` (stereo not given), for which the survival is 78%.

Turning to `CCCCn1c(SCC(=O)NCc2ccc(C)cc2)nc2c(sc3ccccc32)c1=O`, the survival is 69%.

`COc1ccc(CNC(=O)c2nc(S(=O)(=O)Cc3ccccc3)ncc2Cl)cc1`: the survival was 34%.

For the compound `COCCc1nn2c(=O)cc(COC(=O)c3ccccc3C)nc2s1`, the survival is -6% (active).

Consider `Cc1ccc2nc(NC(=O)CSc3nccn3Cc3ccccc3)sc2c1`, for which the survival is 10% (active).

As for `CCOc1ccc(-c2nc(Cn3c(=O)cc(C)c4c(C)nn(-c5ccccc5)c43)c(C)o2)cc1`, the survival was 14% (active).

As to `O=C(NCc1ccccc1)c1nc[nH]c1C(=O)NCc1ccccc1`, the survival is 123%.

Turning to `O=C1NC(=O)C(Nc2cccc3ccccc23)S1` (stereo not given), the survival was 104%.

For `COc1nc(C)ccc1-c1noc(-c2ccccc2)n1`, the survival was 100%.

`CC1CCc2nc3ncn(Cc4ccc(Cl)cc4)c(=O)c3cc2C1` (stereo not given): the survival is 80%.

With `O=C(CN1C(=O)S/C(=C\c2ccco2)C1=O)CN1C(=O)S/C(=C\c2ccco2)C1=O`, the survival is 113%.

For `COc1ccc(CNC(=O)Cn2c(SCC(=O)Nc3ccc(OC)cc3)nc3ccccc32)cc1`, the survival is 69%.

In the case of `COc1ccc(CNC(=O)Cn2c(=O)oc3cc(S(=O)(=O)N4CCCC4)ccc32)cc1`, the survival is 91%.

On to `CC1CCN(C(=O)Cn2ncc3c4ccccc4n(Cc4ccc(Cl)cc4)c3c2=O)CC1`, for which the survival is 95%.

Consider `Cc1nc2nc[nH]n2c(=O)c1NS(=O)(=O)c1ccc(Br)cc1`, for which the survival is 84%.
